# Test results: PubChem BioAssay
# Unmarked numbers belong to inactive results. How the calls were made is not given here.
# Tested on: Aerobactin synthetase IucA (Klebsiella pneumoniae hvKP1)
# Assay: Biochemical IucA enzyme inhibition primary screen of the Spectrum library (AID 1346200);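 further: 100% = wells without compound and 0% = wells lacking enzyme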
# Details: malachite green pyrophosphate, A620, at 8 µM, stronger effect = lower value
row,Compound,activity remaining [%]
1,CCOC(=O)NNc1nncc2ccccc12,118
2,COc1cc(O)c2c(c1)C(=O)c1cc(C)cc(O)c1C2=O,97.7
3,COc1cc(OC)c2c(OC)c(-c3ccc4c(c3)OCO4)c(=O)oc2c1,95.4
4,CC(C1OC(C)(C)C(O)C1O)[C@@H]1CC[C@]2(C)C3=CCC4C(C)(C)C(=O)CC[C@]4(C)C3CC[C@@]12C (stereo partly specified),111
5,CCCCCC1C(=O)CCC1CC(=O)OC (stereo unspecified),118
6,CCN1CCCC(OC(=O)C(c2ccccc2)c2ccccc2)C1 (stereo unspecified),110
7,CC(=O)Oc1ccc2c(c1C(C)C)CCC1C(C)(C)CCC[C@]21C (stereo partly specified),97.3
8,Cc1cccc2c3c(ccc12)C1=C(C(=O)C3=O)C(C)CO1 (stereo unspecified),114
9,C=C1c2cccc(O)c2C(O)=C2C(=O)[C@]3(O)C(O)=C(C(N)=O)C(=O)[C@@H](N(C)C)[C@@H]3[C@@H](O)[C@H]12,111
10,O=C(Cc1ccccc1)NO,109
11,CC12OC(=O)CC3C(C)(C)[C@H](O)C=C[C@]3(C)C1CC[C@]1(C)C2=CC(=O)O[C@H]1c1ccoc1 (stereo partly specified),118
12,Nc1ccc(C(=O)NCC(=O)O)cc1,111
13,CN(C)CC[C@H](c1ccc(Cl)cc1)c1ccccn1,90.6
14,C[C@]12CCc3occc3C1CC[C@@]13C[C@@H](CCC12)[C@@](O)(CO)C3 (stereo partly specified),93.4
15,O=C(Oc1ccccc1C(=O)O)c1ccccc1O,115
16,CCOC(=O)c1ccc(O)cc1,114
